This is a sample that favours compounds with a hit; in the whole collection about 3.8% have one here.
HepG2 tox: HepG2 cytotoxicity, counter-screen for TGF-b inhibitors; Potency, µM (doses to about 46.1 µM), usual class: cytotoxic; AID 588856; HepG2 CAGA-GFP viability, ATP luminescence, 18 h; hit rate 0.76% among 410,000
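HepG2 CAGA-GFP cells (1000/well, DMEM with 1% FBS) received compound, then TGF-beta at 500 pg/mL final, and were incubated 18 hours at 37 degrees C. Viability was read by CellTiter-Glo luminescence. Media-only wells were set as complete cell-killing and DMSO as no toxicity.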
HT1080-NT tox: kills 2HG-producing HT-1080-NT fibrosarcoma cells. HT-1080-NT fibrosarcoma viability, CellTiter-Glo ATP luminescence, 48 h. Potency, µM (top dose mostly 46.1 µM), actives largely listed as cytotoxic. hit rate 1.6% among 360,000;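 also: NT is the 2HG producing partner of a matched IDH1 knockdown line; nearly all actives have a fitted effect of over 55% in size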
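Viability of the 2HG-overproducing fibrosarcoma line after 48 hours of compound exposure at 37 degrees C was determined by luminescence with CellTiter-Glo, and concentration-effect curves were then fitted and categorized.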
HT1080 IDH1KD tx: HT-1080 IDH1 knockdown cell toxicity (counter line); hit rate 2% among 360,000; HT-1080 IDH1 knockdown viability, ATP luminescence, 48 h; Potency, µM (top dose mostly 46.1 µM), hits mostly cytotoxic
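HT-1080-IDH1KD cells (IDH1 knocked down), 750/well in RPMI with 5% FBS, treated with compound 48 h at 37 degrees C. Viability by CellTiter-Glo luminescence, normalised to DMSO and no-cell wells; concentration-response curves classed.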
ATXN2 expr inh: reduces ATXN2 reporter expression in HEK-293 cells; HEK-293 ATXN2-luciferase reporter, luminescence, 24 h; Potency, µM (series often up to 57 µM), most hits filed as inhibitors; hit rate 0.72% among 360,000; also: nearly all actives have a fitted effect of over 55% in size
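ATXN2-luciferase reporter cells (luciferase flanked by upstream and downstream ATXN2 gene portions) were treated 24 h at 37 °C with compounds at up to 57 uM. SteadyGlo luminescence gave expression; GF-AFC fluorescence gave viability.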
S2 tox: reduces viability in counter-screen for ATXN expression inhibitors; S2 cells (HEK-293 line with an ATXN2-luciferase reporter) viability, CellTiter-Fluor protease fluorescence, 24 h; hit rate 0.49% among 400,000; Potency, µM (top dose mostly 56.7 µM), most hits filed as cytotoxic; also: nearly all actives have a fitted effect of over 40% in size
TGFb inhibitor: TGF-b pathway inhibition | AID 588855 | HepG2 CAGA-GFP TGF-b/SMAD3 reporter, GFP fluorescence, 18 h; TGF-beta stimulated, 500 pg/mL final | Potency, µM (top dose mostly 46.1 µM), actives largely listed as inhibitors | hit rate 1.2% among 410,000; also: nearly all actives have a fitted effect of over 65% in size
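First, reporter cells (HEPG2 CAGA-GFP) rested 2 h at 37 degrees C. Next, compounds were pinned in and TGF-beta added to 500 pg/mL final. After 18 h, GFP was imaged per cell and summed per well.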
A number is an active result; ! = a repeat was not active; [ ] = remark or other dose. Calls follow the shape of the dose curve; as a rule, active = well fitted curve in the direction sought with a large enough effect; inconclusive = small, poorly fitted or top-dose-only effect, or another doubt; inactive = no such curve, though single readings can be large; an effect the other way counts as inactive or inconclusive.

For Cc1oc(-c2ccccc2F)nc1Cn1c(SCc2cccc(C(F)(F)F)c2)nc2ccncc21 the results were HepG2 tox inactive, ATXN2 expr inh inactive, S2 tox inconclusive and TGFb inhibitor inconclusive.
For COc1ccc(C[C@H]2CN3C(=NC[C@@H]3C(C)C)N2C[C@H](C)NC(=O)c2ccc(C)c(Br)c2)cc1 the results were HepG2 tox inactive, HT1080-NT tox inactive, HT1080 IDH1KD tx inactive, ATXN2 expr inh inconclusive, S2 tox 18µM and TGFb inhibitor inconclusive.
Screening CC(C)C[C@H]1CNC(=S)N1CC1CCCN1C[C@H](Cc1ccc(O)cc1)N1C[C@H](Cc2ccccc2)N(CC2CCCCC2)C1=S (stereo not given in full) returned HepG2 tox inactive, HT1080-NT tox inconclusive, HT1080 IDH1KD tx inactive, ATXN2 expr inh inactive, S2 tox inconclusive and TGFb inhibitor inconclusive.
Cc1ccc(Cn2c(SCc3ccc(C(=O)N4CCCCCC4)cc3)nc3ccncc32)cc1 was read as HepG2 tox inactive, ATXN2 expr inh inconclusive, S2 tox inconclusive and TGFb inhibitor 10µM.
`O=c1[nH]c(C2CCN(S(=O)(=O)c3ccccc3C(F)(F)F)CC2)nc2c1nnn2Cc1cccc(F)c1` gave HepG2 tox inactive, HT1080-NT tox inconclusive, HT1080 IDH1KD tx 16µM, ATXN2 expr inh inactive, S2 tox inactive and TGFb inhibitor inconclusive.
For CCC(=O)Oc1ccc2c(c1)CC[C@@H]1[C@@H]2CC[C@@]2(C)[C@H]1C[C@@H](OC(=O)CC)[C@@H]2OC(=O)CC the results were ATXN2 expr inh inactive and S2 tox inactive.
For C/C=C1\COC(C(=O)NCCCN2CCCC2=O)(C(F)(F)F)C=C1C=C(C)C (stereo not given) the results were HepG2 tox 11µM!, HT1080-NT tox inactive, HT1080 IDH1KD tx inactive, ATXN2 expr inh inactive, S2 tox inactive and TGFb inhibitor inconclusive.
`CCOC(=O)N1CCN(C(=O)COc2cccc3c2CCN(Cc2ccccc2C)C3=O)CC1` gave HepG2 tox inactive, HT1080-NT tox inactive, HT1080 IDH1KD tx inactive, ATXN2 expr inh inactive, S2 tox inactive and TGFb inhibitor inactive.
Screening O=C(NCCN1CCOCC1)c1ccc(/C=C2\Sc3ccccc3N(Cc3ccccc3F)C2=O)cc1 returned HepG2 tox inactive, HT1080-NT tox inactive, HT1080 IDH1KD tx inactive, S2 tox inactive and TGFb inhibitor inconclusive.
`CC(=O)N[C@@H](C)C(=O)NCC1Cc2cccc(-c3ccccc3C(F)(F)F)c2O1` (stereo not given in full) gave S2 tox inactive.
For O=C(CCl)N1CCN2C(=O)c3ccccc3C12c1ccc(Cl)cc1 (stereo not given) the results were HepG2 tox inactive, HT1080-NT tox 9.2µM, HT1080 IDH1KD tx 8.2µM, ATXN2 expr inh inconclusive and TGFb inhibitor inconclusive.
CN1CCc2c(sc3c2C(=O)NC(c2cn(Cc4ccccc4)c4ccccc24)N3)C1 (stereo not given) was read as HepG2 tox inactive, HT1080-NT tox inactive, HT1080 IDH1KD tx inactive, ATXN2 expr inh inconclusive, S2 tox inactive and TGFb inhibitor 1.3µM.
For COc1ccc(/C=N/NC(=O)CSCC(=O)Nc2ccccc2)cc1 the results were HepG2 tox inactive, HT1080-NT tox inactive, HT1080 IDH1KD tx inactive, ATXN2 expr inh inactive, S2 tox inactive and TGFb inhibitor inactive.
Screening COC(=O)C1C2CC3c4[nH]c5cc(OC)ccc5c4CCN3CC2CC(OC(=O)c2cc(OC)c(OC)c(OC)c2)C1OC (stereo not given) returned ATXN2 expr inh inactive.
For Cc1cccc(Oc2ccc(Cl)cc2N)c1 the results were HepG2 tox 20µM, HT1080-NT tox inactive, HT1080 IDH1KD tx inactive, ATXN2 expr inh inactive, S2 tox inactive and TGFb inhibitor inactive.
For CC(C)(C)c1ccc(-c2noc(CCC(=O)Nc3cccc(Cl)c3)n2)cc1 the results were HepG2 tox inactive, ATXN2 expr inh inconclusive, S2 tox inactive and TGFb inhibitor inactive.
`COCc1c(C(=O)N2CCN(C3CCCC3)CC2)cnn1-c1nccc(-c2cc(C)sc2C)n1` gave S2 tox inactive.

Source: PubChem (National Center for Advancing Translational Sciences (NCATS))
